Inconclusive results are not listed. The source made the active and inactive calls. Calls come from the whole dose curve; as a rule, active = well fitted cell-killing curve with a large enough effect; inconclusive = small, poorly fitted or top-dose-only effect; inactive = flat fitted curve, though single readings scatter.
Experiment: qHTS of pediatric cancer cell lines to identify multiple opportunities for drug repurposing: Primary screen for U-2 OS cells (AID 1347096); note: nearly all actives have a fitted effect of over 50% in size;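 for activity change, negative = cytotoxic: plate controls were DMSO wells for no effect and bortezomib positive control wells for full effect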
Conditions: U-2 OS viability, CellTiter-Glo luminescence, 48 h; series mostly up to 46 µM; activity change, negative = cytotoxic: at the top concentration
Excerpt: Drug repurposing or repositioning has been offered as a strategy for drug development in oncology programs. This approach has special potential for childhood cancers and other rare or orphan diseases, where the expected return on new drug development has been a disincentive to pharmaceuticals.
In this project we exploit the poly-pharmacology of drugs to discover new indications via phenotypic screening of a panel of 19 well-characterized cell lines derived from solid tumors seen in children and adolescents. The goal is to identify approved drugs with previously unrecognized anticancer properties that has the potential to reveal new mechanisms and biological processes involved in carcinogenesis or drug resistance. We employed a titration-based paradigm (quantitative high-throughput screening or qHTS), where all compounds were tested at multiple concentrations for their effect on cell viability. Concentration-response curves (CRCs) were derived directly from the primary screen, and both potency and efficacy values were used to identify compounds with robust bioactivity profiles. We screened the NIH Chemical Genomics Center (NCGC) Pharmaceutical Collection (NPC) and Mechanism Interrogation Plate (MIPE) small molecule collections of approved and investigational compounds against these cell lines; and measured metabolically active cells after 48 hours of compound treatment as a proxy for cell viability.
Assay Submitter: Nathalia J. Martinez, National Center for Advancing Translational Sciences, National Institutes of Health, Rockville, MD, USA; email: natalia.martinez@nih.gov
[1] Shen, M et al. Quantitative high-throughput phenotypic screening of pediatric cancer cell lines identifies multiple opportunities for drug repurposing. Oncotarget 2017 Dec 19;9(4):4758-4772. PMID 29435139.
The cells were obtained from University of North Carolina (UNC), Pediatric Preclinical Testing Program (PPT), and Coriell Institute (CI).
qHTS cell viability assay:
Cells were assayed in growth media at a density of 500-1,000 cells/well. Five microliters of cells were dispensed into 1,536-well, white, solid-bottom, TC-treated plates (Greiner Bio One) using a multidrop dispenser and incubated at 37 degrees C, 5% CO2, under a humidified atmosphere for 5 hours. Twenty-three nanoliters of compounds and controls (neutral control DMSO or positive control bortezomib at final concentration of 2.3 µM) were subsequently transferred by Kalypsys pintool. For primary screens, the MIPE collection was tested at 11-point dilutions (final concentrations range from 0.78 nM to 46 µM) and the NPC collection at 8-point dilutions (final concentrations range from 0.59 nM to 46 µM). Compounds tested in follow-up screens were assayed at 11-point dilutions. Cells were incubated for 48 hours, followed by addition of 3 µL of CellTiter-Glo (Promega). After a 15 min incubation at room temperature, samples were analyzed for luminescence intensity using a ViewLux High-throughput CCD imager equipped with clear filters.
In the case of `CC(=O)Nc1sc2c(c1-c1nc3ccccc3s1)CNC2`, the “activity change, negative = cytotoxic” value is reported as -19.8% (inactive).
For `Nc1ncnc2c1c(-c1cnc3[nH]ccc3c1)nn2C1CCCC1`, the Potency was 2.35 µM (active).
For `CN(C1CCc2c(c3ccccc3n2CC(=O)O)C1)S(=O)(=O)c1ccc(F)cc1` (stereo not given), the “activity change, negative = cytotoxic” value was -10.3% (inactive).
With `Cc1cnc(-c2cnc(NCCNc3ccc(C#N)cn3)nc2-c2ccc(Cl)cc2Cl)[nH]1` the “activity change, negative = cytotoxic” value was -3.48% (inactive).
With `CC(C)(O)CCc1ccc(OCc2cc(-c3cccc(OC(F)F)c3)c3ncccc3c2)cc1` the “activity change, negative = cytotoxic” value was 3.29% (inactive).
With `CC1(C)CCC(c2ccc(Cl)cc2)=C(CN2CCN(c3ccc(C(=O)NS(=O)(=O)c4ccc(N[C@H](CCN5CCOCC5)CSc5ccccc5)c(S(=O)(=O)C(F)(F)F)c4)cc3)CC2)C1` the Potency was 7.43 µM (active).
With `O=C(C=Cc1c(C(=O)O)[nH]c2cc(Cl)cc(Cl)c12)Nc1ccccc1` the “activity change, negative = cytotoxic” value was 1.54% (inactive).
In the case of `O=C(c1ccc(Nc2nccc(-c3cc4ccccc4s3)n2)cc1)N1CCC(N2CCCC2)CC1`, the Potency is reported as 23.5 µM (active).
For `Cc1cn(-c2cc(NC(=O)c3ccc(C)c(Nc4nccc(-c5cccnc5)n4)c3)cc(C(F)(F)F)c2)cn1`, the “activity change, negative = cytotoxic” value was 26.1% (inactive).
In the case of `Nc1ccc(S(=O)(=O)Nc2ncccn2)cc1`, the “activity change, negative = cytotoxic” value is reported as 21.2% (inactive).
With `CC[C@@H]1C(=O)N(C)c2cnc(Nc3ccc(C(=O)NC4CCN(C)CC4)cc3OC)nc2N1C1CCCC1` the Potency was 14.8 µM (active).
In the case of `CC(O)C1C(=O)N2C(C(=O)O)=C(SC3CNC(C(=O)N(C)C)C3)C(C)C12` (stereo not given), the “activity change, negative = cytotoxic” value is reported as 5.2% (inactive).
With `CCC(=C(c1ccccc1)c1ccc(OCCN(C)C)cc1)c1ccccc1` the “activity change, negative = cytotoxic” value was -20.4% (inactive).
In the case of `Cc1ccc(C(=O)Nc2cccc(C(F)(F)F)c2)cc1-c1ccc2nc(NCCN3CCOCC3)ncc2c1`, the “activity change, negative = cytotoxic” value is reported as -1.25% (inactive).
In the case of `CS(=O)(=O)c1ccc(-c2cnc(N)c(C(=O)Nc3ccccc3)n2)cc1`, the “activity change, negative = cytotoxic” value is reported as -3.32% (inactive).
In the case of `C=CCn1c(=O)c2cnc(Nc3ccc(N4CCN(C)CC4)cc3)nc2n1-c1cccc(C(C)(C)O)n1`, the Potency is reported as 3.72 µM (active).
In the case of `COc1ccc(C=Cc2cc(OC)c(OC)c(OC)c2)cc1O`, the “activity change, negative = cytotoxic” value is reported as -43.6% (inactive).
In the case of `CCN(CC)CCNC(=O)c1ccc2nc(-c3ccccc3)c(-c3ccc(CN4CCC(n5c(=O)[nH]c6ccccc65)CC4)cc3)nc2c1`, the Potency is reported as 3.72 µM (active).
For `CN1CC[C@@H](c2c(O)cc(O)c3c(=O)cc(-c4ccccc4Cl)oc23)[C@@H](O)C1`, the Potency was 0.296 µM (active).
With `CCC1=C[C@@H]2CN(C1)Cc1c([nH]c3ccccc13)[C@@](C(=O)OC)(c1cc3c(cc1OC)N(C)[C@@H]1[C@@](O)(C(=O)OC)[C@H](OC(C)=O)[C@]4(CC)C=CCN5CC[C@]31[C@@H]54)C2` the “activity change, negative = cytotoxic” value was 2.63% (inactive).
For `Cc1cc(N2CCOCC2)cc2[nH]c(-c3c(NC[C@@H](O)c4cccc(Cl)c4)cc[nH]c3=O)nc12`, the Potency was 18.7 µM (active).
For `COc1cc2c(Oc3ccc(NC(=O)C4(C(=O)Nc5ccc(F)cc5)CC4)cc3F)ccnc2cc1OCCCN1CCOCC1`, the Potency was 14.8 µM (active).
In the case of `CCCn1c(=O)c2[nH]c(-c3cnn(Cc4cccc(C(F)(F)F)c4)c3)nc2n(CC)c1=O`, the “activity change, negative = cytotoxic” value is reported as 7.67% (inactive).
With `CC1=C(CO)C(=O)O[C@@H]([C@@H](C)[C@H]2CC[C@H]3[C@@H]4C[C@H]5O[C@]56[C@@H](O)C=CC(=O)[C@]6(C)[C@@H]4CC[C@]23C)C1` the “activity change, negative = cytotoxic” value was 16.6% (inactive).
In the case of `Nc1cccc(-c2cc3c(Oc4cccc(O)c4)ncnc3[nH]2)c1`, the “activity change, negative = cytotoxic” value is reported as 17% (inactive).
For `Cc1cc(Nc2cc(NC(=O)c3c(Cl)cccc3Cl)ccn2)nc(N)n1`, the Potency was 18.7 µM (active).
In the case of `Cn1c(CNc2ccc(C(=N)N)cc2)nc2cc(C(=O)N(CCC(=O)O)c3ccccn3)ccc21`, the “activity change, negative = cytotoxic” value is reported as 18.2% [at 16.1 µM] (inactive).
For `CNC(=O)c1c(F)cccc1Nc1nc(Nc2cc3c(cc2OC)CCN3C(=O)CN(C)C)nc2[nH]ccc12`, the “activity change, negative = cytotoxic” value was 18.7% (inactive).
For `COc1ccc(-c2cc3c(C)nc(N)nc3n(C3CCC(OCCO)CC3)c2=O)cn1` (stereo not given), the Potency was 0.469 µM (active).
In the case of `CC(C)c1noc(N2CCC(COc3ccc(-c4ccc(S(C)(=O)=O)cc4)nc3)CC2)n1`, the “activity change, negative = cytotoxic” value is reported as -4.71% (inactive).
For `O=C(Nc1cn[nH]c1-c1nc2ccc(CN3CCOCC3)cc2[nH]1)NC1CC1`, the Potency was 4.69 µM (active).
For `COc1cccc(Nc2c(C(N)=O)cnc3c(C)cc(S(=O)(=O)c4cccc(C(=O)N(C)C)c4)cc23)c1`, the “activity change, negative = cytotoxic” value was 3.24% [at 16.1 µM] (inactive).
With `CNC(=O)c1ccc(N2C(=S)N(c3cnc(C#N)c(C(F)(F)F)c3)C(=O)C23CCC3)cc1F` the Potency was 14.8 µM (active).
For `COc1cccc(-c2ccc(NC(=O)C3=C(C(=O)O)CCC3)c(F)c2)c1`, the “activity change, negative = cytotoxic” value was 1.52% (inactive).
In the case of `C=CC(=O)Nc1cc2c(Nc3ccc(F)c(Cl)c3)ncnc2cc1C#CC(C)(C)N1CCN(C)CC1`, the Potency is reported as 7.43 µM (active).
In the case of `CC(NCc1ccc2c(c1)nc(NC(=O)c1ccc(-c3cn[nH]c3)s1)n2CC(C)(C)O)C(C)(C)C` (stereo not given), the Potency is reported as 1.18 µM (active).
In the case of `CNC(=O)c1nn(C)c2c1C(C)(C)Cc1cnc(Nc3ccc(N4CCN(C)CC4)cc3)nc1-2`, the Potency is reported as 5.9 µM (active).
For `O=C(Nc1cc(C(F)(F)F)cc(C(F)(F)F)c1)c1cc(Cl)ccc1O`, the Potency was 4.69 µM (active).
With `O=C(O)c1ccc2cc(-c3ccc(O)c(C45CC6CC(CC(C6)C4)C5)c3)ccc2c1` the “activity change, negative = cytotoxic” value was 11.7% (inactive).
For `CC[C@@]1(O)C(=O)OCc2c1cc1n(c2=O)Cc2cc3cc(O)ccc3nc2-1`, the “activity change, negative = cytotoxic” value was 12.6% (inactive).

— PubChem BioAssay (NCATS)
Potency is the fitted concentration of half-maximal effect.
